This is one part of a sample in which hits are shown more often than they occur.
IDE exosite inh: exo-site inhibitors of human IDE, primary screen, biochemical, fluorescence anisotropy, probe displacement | z-score at 20 µM | Insulin-degrading enzyme (Homo sapiens), P14735 | actives 6.3% (n = 17,000) | purified IDE, FL-6b probe fluorescence polarization; active compounds read low | AID 1259349, 2017;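 active = z-score of -3 or lower, meaning strong loss of probe binding signal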;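 also: His-tagged human IDE residues 42-1019 made in E. coli with 30 nM FL-6b probe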
Target sequence (P14735 42-1019 limits assumed): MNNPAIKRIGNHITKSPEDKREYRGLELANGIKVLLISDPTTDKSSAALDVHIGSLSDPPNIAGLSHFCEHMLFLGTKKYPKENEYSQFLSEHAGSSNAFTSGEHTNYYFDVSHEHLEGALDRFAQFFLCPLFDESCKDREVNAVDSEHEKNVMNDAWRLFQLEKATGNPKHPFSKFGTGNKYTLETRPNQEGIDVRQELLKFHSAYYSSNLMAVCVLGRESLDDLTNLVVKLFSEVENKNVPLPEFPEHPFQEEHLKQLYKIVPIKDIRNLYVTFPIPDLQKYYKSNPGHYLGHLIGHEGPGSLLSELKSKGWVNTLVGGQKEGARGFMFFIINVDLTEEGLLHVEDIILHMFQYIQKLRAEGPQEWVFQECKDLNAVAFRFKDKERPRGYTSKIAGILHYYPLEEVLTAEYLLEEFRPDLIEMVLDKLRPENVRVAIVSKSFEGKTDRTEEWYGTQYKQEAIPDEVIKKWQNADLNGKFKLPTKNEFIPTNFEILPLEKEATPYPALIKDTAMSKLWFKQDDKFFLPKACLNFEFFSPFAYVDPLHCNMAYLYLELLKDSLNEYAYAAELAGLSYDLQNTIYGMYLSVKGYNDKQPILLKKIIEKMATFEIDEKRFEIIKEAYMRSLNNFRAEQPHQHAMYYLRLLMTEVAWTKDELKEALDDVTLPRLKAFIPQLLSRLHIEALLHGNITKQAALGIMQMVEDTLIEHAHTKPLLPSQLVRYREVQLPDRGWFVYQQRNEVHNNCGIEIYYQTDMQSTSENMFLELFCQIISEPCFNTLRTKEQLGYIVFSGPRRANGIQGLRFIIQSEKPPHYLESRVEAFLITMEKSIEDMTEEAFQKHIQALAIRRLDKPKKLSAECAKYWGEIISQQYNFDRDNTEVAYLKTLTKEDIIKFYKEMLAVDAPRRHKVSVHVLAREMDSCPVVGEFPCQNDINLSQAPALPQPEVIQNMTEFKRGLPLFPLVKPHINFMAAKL
Of the large screens only hits and unclear results are named; the others gave an inactive call; ! = a repeat was not active.

COc1cccc(C#Cc2ccc([C@@H]3[C@@H](CO)N(C(=O)c4ccccn4)[C@H]3C#N)cc2)c1	none
OC[C@@H]1[C@@H](c2ccc(C#Cc3ccccc3)cc2)[C@H]2CN(Cc3cncnc3)CCCCN12	none
COc1ccccc1-c1ccc([C@@H]2[C@@H](C#N)N(C(=O)C3CCC3)[C@@H]2CO)cc1	IDE exosite inh -12
COCC(=O)N1CC(=O)N2[C@@H](CO)[C@H](c3ccc(C#CCc4ccccc4)cc3)[C@@H]2C1	none
O=C1CN(S(=O)(=O)c2ccccc2)C[C@H]2[C@H](c3ccc(C#CCc4ccccc4)cc3)[C@H](CO)N12	none
COc1ccc(-c2ccc([C@H]3[C@@H](CO)N4C(=O)CNC[C@@H]34)cc2)cc1	none
OC[C@@H]1[C@H](c2ccc(C#Cc3ccccc3F)cc2)[C@@H]2CN(CC3CCOCC3)CCCCN12	none
O=C(C1CCC1)N1CC2(C1)[C@@H](c1ccccc1)[C@@H](CO)N2Cc1nccs1	none
N#C[C@H]1[C@@H](c2ccc(C#CC3CC3)cc2)[C@@H](CO)N1C(=O)Cc1ccccn1	none
CN(C)CC#Cc1ccc([C@@H]2[C@H]3CN(C(=O)Cc4cccnc4)CC(=O)N3[C@H]2CO)cc1	none
O=C(Nc1ccc(F)cc1)N1CC(=O)N2[C@H](C1)[C@H](c1ccc(C#Cc3ccc(F)cc3)cc1)[C@@H]2CO	none
N#C[C@H]1[C@@H](c2ccc(-c3ccncc3)cc2)[C@@H](CO)N1C(=O)Cc1ccccc1	none
CS(=O)(=O)N1CCCCN2[C@H](CO)[C@@H](c3ccc(C#Cc4ccccn4)cc3)[C@@H]2C1	none
OC[C@@H]1[C@H](c2ccc(Br)cc2)[C@H]2CN(Cc3ccccn3)CCCCN12	none
CCC(=O)N1[C@H](CO)[C@H](c2ccc(C3=CCCCC3)cc2)[C@H]1CNCC1CCC1	none
Cc1cccc(-c2ccc([C@@H]3[C@H](CO)N4CCCCN(S(=O)(=O)c5cccs5)C[C@@H]34)cc2)c1	IDE exosite inh -8
O=C(C1CC1)N1CC(=O)N2[C@H](CO)[C@H](c3ccc(-c4ccccc4F)cc3)[C@@H]2C1	none
COc1cccc(NC(=O)Nc2ccc3c(c2)C(=O)N(C)C[C@@H](OC)[C@@H](C)CN[C@H](C)CO3)c1	none
O=C(c1ccccc1)N1CC(=O)N2[C@H](CO)[C@@H](c3ccc(C#CCC4CCCC4)cc3)[C@H]2C1	none
CC(C)C#Cc1ccc([C@@H]2[C@@H](CO)N3CCCCN(C(=O)Nc4ccccc4)C[C@@H]23)cc1	none
COc1ccccc1-c1ccc([C@@H]2[C@@H](CO)N3CCCCN(C(=O)c4cccnc4)C[C@H]23)cc1	none
CCC(=O)N1CC(=O)N2[C@H](CO)[C@H](c3ccc(C#CCc4ccccc4)cc3)[C@H]2C1	IDE exosite inh -3.6
O=C(c1ccncc1)N1CC(=O)N2[C@H](CO)[C@@H](c3ccc(/C=C/c4ccccc4)cc3)[C@@H]2C1	none
COc1ccc(C#Cc2ccc([C@@H]3[C@@H](CO)N4C(=O)CN(C(=O)c5cccnc5)C[C@@H]34)cc2)cc1	none
O=C(Nc1ccccc1)N1CCCCN2[C@@H](CO)[C@@H](c3ccc(Br)cc3)[C@@H]2C1	none
C[C@@H]1CCCCO[C@H](CN(C)C(=O)c2ccncc2)[C@@H](C)CN([C@@H](C)CO)C(=O)c2cc(NC(=O)CCC(F)(F)F)ccc2O1	none
N#C[C@@H]1[C@H](c2ccc(C3=CCCCC3)cc2)[C@H](CO)N1C(=O)c1ccccn1	none
O=C(CN1CCOCC1)N1CCCCN2[C@H](C1)[C@H](c1ccc(Br)cc1)[C@@H]2CO	none
CCC(=O)N1CC(=O)N2[C@H](C1)[C@H](c1ccc(-c3cccc(C(=O)N(C)C)c3)cc1)[C@@H]2CO	none
Cc1cccc(-c2ccc([C@H]3[C@H](CO)N4CCCCN(C(=O)NC(C)C)C[C@@H]34)cc2)c1	IDE exosite inh -13.7
OC[C@H]1[C@H](c2ccc(C#CC3(O)CCCC3)cc2)[C@H]2CN(Cc3cncnc3)CCCCN21	none
O=C(CN1CCOCC1)N1CCCCN2[C@H](CO)[C@@H](c3ccc(C#Cc4ccccc4F)cc3)[C@H]2C1	IDE exosite inh -3.9
O=C(c1cccc(F)c1)N1CCCCN2[C@@H](CO)[C@H](c3ccc(-c4ccncc4)cc3)[C@@H]2C1	none
O=C(CC1CC1)N1CC2(C1)[C@@H](c1ccccc1)[C@@H](CO)N2Cc1ccccn1	none
COc1cccc(-c2ccc([C@H]3[C@@H](CO)N(C(=O)Cc4ccncc4)[C@H]3C#N)cc2)c1	IDE exosite inh -4.8
C/C=C/c1ccc([C@H]2[C@@H](CNC(C)=O)N(C(=O)Cc3ccncc3)[C@H]2CO)cc1	none
COc1ccc(NC(=O)Nc2ccc3c(c2)[C@@H]2C[C@@H](CC(=O)NCC(F)(F)F)O[C@@H](CO)[C@@H]2O3)cc1	none
O=S(=O)(c1ccccc1)N1CCCCN2[C@@H](CO)[C@H](c3ccc(C#Cc4ccccc4)cc3)[C@@H]2C1	none
C/C=C/c1ccc([C@@H]2[C@@H](CO)N3C(=O)CN(C(=O)c4ccncc4)C[C@@H]23)cc1	none
COc1cccc(NC(=O)Nc2ccc3c(c2)C(=O)N(C)C[C@H](OC)[C@H](C)CN[C@H](C)CO3)c1	none
CN1CCN(C(=O)C[C@H]2CC[C@@H]3[C@@H](COc4ccc(NC(=O)C5CCOCC5)cc4C(=O)N3C)O2)CC1	none
OC[C@@H]1[C@@H](c2ccc(C#Cc3ccccc3)cc2)[C@@H]2CN(Cc3ccccn3)CCCCN12	IDE exosite inh -8.6
COc1ccc(C#Cc2ccc([C@H]3[C@H](CO)N4CCCCN(S(=O)(=O)c5ccccc5)C[C@@H]34)cc2)cc1	none
COc1ccc2c3c(n(C)c2c1)[C@@H](CO)N(C(=O)CN(C)C)CC31CCN(Cc2cncnc2)CC1	none
CCC(=O)N[C@@H]1CC[C@H](CC(=O)NCc2ccccc2F)O[C@@H]1CO	none
COCC#Cc1ccc([C@@H]2[C@@H](CO)N3C(=O)CN(C(=O)Nc4ccccc4F)C[C@H]23)cc1	none
COc1ccccc1-c1ccc([C@H]2[C@H](C#N)N[C@@H]2CO)cc1	IDE exosite inh -12
O=C(C[C@@H]1CC[C@H]2[C@@H](COC[C@H](O)CN2S(=O)(=O)c2ccccc2)O1)NCC1CCCCC1	none
COc1cccc(NC(=O)N2CC(=O)N3[C@H](CO)[C@H](c4ccc(Br)cc4)[C@H]3C2)c1	none
COc1ccccc1-c1ccccc1[C@H]1[C@@H](C#N)N(C(=O)C2CC2)[C@H]1CO	none
COc1ccccc1C#Cc1ccc([C@H]2[C@@H](CO)N3CCCCN(S(C)(=O)=O)C[C@H]23)cc1	IDE exosite inh -9.9
O=C(Nc1ccccc1F)N1CC(=O)N2[C@@H](CO)[C@@H](c3ccc(C#Cc4ccc(F)cc4)cc3)[C@@H]2C1	none
OC[C@H]1[C@H](c2ccc(/C=C/c3ccccc3)cc2)[C@@H]2CN(Cc3ccncc3)CCCCN12	IDE exosite inh -4.5
Cc1ccc(-c2ccc([C@@H]3[C@@H](CO)N4CCCCN(C(=O)c5ccncc5)C[C@H]34)cc2)cc1	none
CC(C)CC#Cc1ccc([C@H]2[C@@H](CO)N3C(=O)CN(C(=O)NC(C)C)C[C@H]23)cc1	none
CC(C)NC(=O)N1CC(=O)N2[C@H](CO)[C@H](c3ccc(/C=C/c4ccccc4)cc3)[C@@H]2C1	none
O=C(c1ccccc1F)N1CC(=O)N2[C@H](CO)[C@@H](c3ccc(C#Cc4ccccc4)cc3)[C@@H]2C1	none
O=C(C[C@H]1C=C[C@H](NC(=O)Cc2cccnc2)[C@@H](CO)O1)NCc1ccc2c(c1)OCO2	none
O=C(c1cnccn1)N1C[C@@H]2N[C@H](C1)C2c1ccc(/C=C/c2ccccc2)cc1 (some centres not stated)	IDE exosite inh -4.2!
